# Reference: PubChem BioAssay (NCATS)
# Results filed as inconclusive are left out. Calls of active or inactive are those of the source. Calls follow the shape of the dose curve; as a rule, active = well fitted cell-killing curve with a large enough effect; inconclusive = small, poorly fitted or top-dose-only effect, or effect the other way; inactive = no such curve, though single readings can be large or run the other way.
# Test: Viability qHTS for spleen associated tyrosine kinase inhibitor (SYKi) drug resistant MV4-11 cells (AID 1963824); also: nearly all actives have a fitted effect of over 35% in size
# Conditions: SYKi-resistant MV4-11 viability, CellTiter-Glo, 72 h; series mostly up to 45 µM
# Summary of the method: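 SYK inhibitor-resistant MV4-11 AML cells, 500 per well, added to predispensed compounds and incubated 72 hr at 37 C, 5% CO2. Viability measured by CellTiter-Glo luminescence after 10 min at room temperature.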
# Potency is read from the fitted curve at half-maximal effect.
Compound,Potency,"viability, % of control"
C=C1C(=O)O[C@@H]2C(OC(=O)/C(C)=C\C)/C(C)=C\C(=O)/C=C(\C)C[C@H](O)[C@@H]12 (stereo not given in full),1.01 µM (active),–
COc1c(C(C)C)c(O)c(O)c2c1C(OC)[C@H]1OC(=O)[C@@]23CCCC(C)(C)[C@H]13 (stereo not given in full),14.3 µM (active),–
C=C(CCO)C(=O)OCC1OCC(OC(=O)C(=C)CCO[C@@H]2O[C@H](COC(=O)C(=C)CCO[C@@H]3O[C@H](CO)[C@@H](O)[C@H](O)[C@H]3O)[C@@H](O)[C@H](O)[C@H]2O)C(O)C1O (stereo not given in full),inactive,–
CC(=O)O[C@@H]1[C@@H](OC(=O)/C=C/c2ccccc2)[C@H](C)O[C@@H](O[C@H]2[C@@H]3C=CO[C@@H](O[C@@H]4O[C@H](CO)[C@@H](O)[C@H](O)[C@H]4O)[C@@H]3[C@@]3(CO)O[C@@H]23)[C@@H]1OC(C)=O,inactive,–
CC(Oc1cc(-n2cnc3ccc(CN4CCN(C)CC4)cc32)sc1C(N)=O)c1ccccc1C(F)(F)F (stereo not given),0.461 µM (active),–
CN1CCN(C2=Nc3ccccc3Nc3ccc(OS(=O)(=O)C(F)(F)F)cc32)CC1,20.6 µM (active),–
CC(C)CC(=O)n1cc(C(N)=O)c(=O)cc1C(O)c1ccccc1 (stereo not given),inactive,–
CC(C)CC(=O)c1c(O)cc2c(c1O)C(CC(C)C)C1=C(O2)C(C)(C)C(=O)C(C)(C)C1=O (stereo not given),8.93 µM (active),–
CC(C)CCCCC(=O)N[C@@H](CO)C(=O)N[C@@H](CC(C)C)C(=O)[C@@]1(CO)CO1,7.31 µM (active),–
COc1cnc(-c2ccc(Cn3c(CC(C)(C)C(=O)O)c(SC(C)(C)C)c4cc(OC[C@@H]5Cc6ccccc6N5C(C)=O)ccc43)cc2)nc1,12.8 µM (active),–
CC(=O)NC(C)c1cnc(-c2cnc(Oc3ccc(OC(C)C)cc3)s2)s1 (stereo not given),10.3 µM (active),–
CC(C)(C)c1ccc(-c2nc3ccccc3[nH]2)cc1,3.99 µM (active),–
C/C1=C\[C@@H](C)C[C@@H](C)[C@@H](Cc2cnco2)OC(=O)/C(C)=C/[C@@H](C)C[C@@H](C)[C@@H](Cc2cnco2)OC1=O,0.502 µM (active),–
C/C=C(\C)C(=O)OCC1OC(OCC2OC(OC3(CO)OC(CO)C(O)C3O)C(O)C(O)C2O)C(O)C(O)C1O (stereo not given),inactive,–
CC1=C2CC(C)(C)CC2C(O)C2=C(C1)C(=O)OC2O (stereo not given),inactive,–
CC(C)(C[C@@](O)(Cc1cc2ccncc2[nH]1)C(F)(F)F)c1cc(F)ccc1O,2.31 µM (active),–
CC(=O)NC(C(=O)O[C@H]1CCC(C)(C)[C@@H]2CC=C3C(=O)OCC3(O)[C@@]12C)C(C)C (stereo not given in full),3.6 µM (active),–
CC(=O)O[C@@H]1C=C2[C@H](CC[C@@]3(C)[C@@]2(O)CC[C@H]2Cc4c([nH]c5ccccc45)[C@@]23C)O[C@@H]1C(C)(C)O,8.93 µM (active),–
O=C(Nc1cnccc1Cl)N1CCN(Cc2ccc3c(c2)OC(F)(F)O3)CC1,5.9 µM (active),–
COc1cc(Br)c(Nc2nc(-c3c(C)nc4ncccn34)cs2)c(Br)c1,1.16 µM (active),–

Compound,Potency,"viability, % of control"
C#Cc1cnc2[nH]c(=O)n(C(CC)CC)c2n1,inactive,–
CC(=O)OC1CC(O)(C(C)C)C2C(OC(=O)c3ccc(O)cc3)C=C(C)C(=O)CC12C (stereo not given),11.2 µM (active),–
CC(C)Oc1ccc(-c2cnc3c(-c4ccnc5ccccc45)cnn3c2)cc1,4.11 µM (active),–
CC(C)n1nc(C#Cc2ccccc2)c2c(N)ncnc21,8.2 µM (active),–
O=c1[nH]ccc2c(S(=O)(=O)N3CCCNCC3)cccc12,inactive,–
COC(=O)N1CCC(n2ncc3c(N4CCOCC4)nc(-c4ccc(NC(=O)Nc5ccc(CO)cc5)cc4)nc32)CC1,0.0184 µM (active),–
C=CC(C)(O)C(O)CC1C(C)(O)C(O)C(O)C2C(C)(C)CCCC21C (stereo not given),inactive,–
COc1cc(/C=C/C(=O)OC2[C@H](O)CC(O)(C(=O)O)C[C@H]2O)ccc1O (stereo not given in full),inactive,–
Cc1c(C(=O)Nc2ccc(Oc3ccnc4[nH]cc(-c5ccccc5)c34)c(F)c2)c(=O)n(-c2ccc(F)cc2)n1C,0.0206 µM (active),–
CCNC(=O)Nc1ccc(Oc2ncnc(N)c2/C=N/OC)cc1Cl,18.6 µM (active),–
CC(C)n1cnc2c(NCc3cccc(C(F)(F)F)c3)ncnc21,20.6 µM (active),–
CC1(C)CC[C@]2(C(=O)O[C@@H]3O[C@H](CO)[C@@H](O)[C@H](O)[C@H]3O)CC[C@]3(C)C(=CCC4[C@@]5(C)C[C@@H](O)[C@H](O)[C@@](C)(CO)C5[C@H](O)C[C@]43C)C2[C@@H]1O (stereo not given in full),inactive,–
Nc1ncnc2n[nH]c(Nc3ccc(F)cc3)c12,6.51 µM (active),–
CC1(C)CC[C@]2(C(=O)O)CC[C@]3(C)C(=CCC4[C@@]5(C)C(=O)C[C@H](O)[C@@](C)(CO)C5CC[C@]43C)[C@@H]2C1 (stereo not given in full),inactive,–
CC(C)n1nc(Cc2cccc3ccccc23)c2c(N)ncnc21,8.2 µM (active),–
C[C@@H]1O[C@@H](O[C@H]2[C@H](O)[C@@H](C(=O)O)O[C@@H](O[C@H]3CC[C@@]4(C)C(CC[C@]5(C)C4CC=C4C6CC(C)(C)CC[C@]6(C(=O)O)CC[C@]45C)C3(C)C)[C@@H]2O[C@@H]2OC[C@@H](O)[C@H](O)[C@H]2O)[C@H](O)[C@H](O)[C@H]1O (stereo not given in full),–,92.4% [at 9.25 µM] (inactive)
CC(C)(C)c1ccc(C(=O)Nc2cc(Cl)c(Br)cc2C(=O)O)cc1,16.4 µM (active),–
CCCCCCCCCCCCOCCOCCOCCOCCOCCOCCOCCOCCOCCO,5.96 µM (active),–
C[C@@H]1O[C@@H](O[C@H]2[C@@H]3C=CO[C@@H](O[C@@H]4O[C@H](CO)[C@@H](O)[C@H](O)[C@H]4O)[C@@H]3[C@@]3(CO)O[C@@H]23)[C@H](O)[C@H](OC(=O)/C=C/c2ccccc2)[C@H]1O,6.11 µM (active),–
NS(=O)(=O)c1cc2c(cc1Cl)NC(CSCc1ccccc1)=NS2(=O)=O,inactive,–
